High-throughput results from PubChem BioAssay.
CYP2C9 inhib = blockers of cytochrome P450 2C9 activity – biochemical, luminescence, ADME assay, primary screen. inhibition, % at 5 µM. AID 777, 2007. CYP2C9 Supersomes, luciferin-H conversion. 96,000 compounds, 20% hits. P11712;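 active = blocking of liver enzyme CYP2C9 beyond about 50% at 5 µM, limit read from the data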
MRP reversal = reversal of MRP1-mediated doxorubicin resistance, primary screen, H69AR cells, doxorubicin co-treatment. 85,000 compounds, 0.04% hits. AID 602, 2007. H69AR cells + 2 uM doxorubicin, CellTiter-Glo, 72 h. differential viability (reversal), % at 10 µM;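 active = viability drop by adding the cancer drug above about 55%, with treated viability meeting a 40% cutoff, limit read from the data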;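 also: viability without doxorubicin minus viability with 2 µM doxorubicin for each compound; larger differential means the compound sensitizes cells more to doxorubicin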
CYP2C9 act = human CYP2C9 activators, primary screen, biochemical, luminescence; recombinant CYP2C9, luciferin-H conversion; stronger effect = higher value; factor 1 = untreated enzyme, 0 = blocked; activation factor at 5 µM; 96,000 compounds, 1.4% hits; Cytochrome P450 2C9 (Homo sapiens), P11712;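 active = activation factor of 2 or more for CYP2C9 at a 5 µM dose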;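 also: 0 = sulfaphenazole-blocked wells and 1 = vehicle-only wells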
CYP2C19 act = human CYP2C19 activators, primary screen, biochemical, luminescence. Cytochrome P450 2C19 (Homo sapiens), P33261. recombinant CYP2C19, luciferin-H EGE luminescence; stronger effect = higher value; 0 = fully inhibited enzyme, 1 = untreated enzyme. activation factor at 5 µM. 96,000 tested, under 10 active. AID 1025, 2008;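 active = activation factor of at least 2 at 5 µM in the primary screen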;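 also: 0 = wells with 2.5 mM tranylcypromine and 1 = vehicle-only wells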
Target sequence (P33261 whole entry, looked up): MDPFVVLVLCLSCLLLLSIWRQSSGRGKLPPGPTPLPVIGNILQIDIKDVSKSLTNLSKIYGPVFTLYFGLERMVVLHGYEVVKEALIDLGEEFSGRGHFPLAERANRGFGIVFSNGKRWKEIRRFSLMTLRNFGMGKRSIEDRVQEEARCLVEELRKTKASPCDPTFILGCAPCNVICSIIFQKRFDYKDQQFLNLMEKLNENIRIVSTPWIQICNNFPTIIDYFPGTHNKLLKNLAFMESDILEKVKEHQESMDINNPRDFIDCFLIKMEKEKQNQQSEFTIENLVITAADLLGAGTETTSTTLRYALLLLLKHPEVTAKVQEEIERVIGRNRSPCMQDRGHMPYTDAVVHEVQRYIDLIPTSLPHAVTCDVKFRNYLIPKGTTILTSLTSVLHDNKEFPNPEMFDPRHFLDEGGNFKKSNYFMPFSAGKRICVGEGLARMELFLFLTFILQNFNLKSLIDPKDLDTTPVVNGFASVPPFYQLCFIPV
MRP-1 activ = H69AR viability gain despite doxorubicin, primary screen, MRP-1 activator project, H69AR cells, CellTiter-Glo. viability increase, % at 10 µM. AID 799, 2007. viability rescue. 140,000 compounds, 0.61% hits;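 active = viability gain under doxorubicin at or above a set limit, the compound median plus 3 SD, cut at about 4.7% in these data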;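 also: MRP-1 overexpressing cells given doxorubicin 25 µM after compound pretreatment; 18-22 h compound pretreatment then 72 h with doxorubicin before readout; 0% = doxorubicin-only wells and 100% = vehicle-treated cells without doxorubicin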
CYP2C19 inhib = blockers of cytochrome P450 2C19 activity – biochemical, luminescence, ADME assay, primary screen. CYP2C19 Supersomes, luciferin-H EGE luminescence, 30 min. inhibition, % at 5 µM. 96,000 compounds, 21% hits;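 active = CYP2C19 inhibition above a set limit at 5 µM in the primary screen, cut at about 50% in these data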;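 also: plate controls were negative control wells for no effect and 2.5 mM tranylcypromine positive control for full effect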
* = called active by the depositor. The list is not random: actives were taken first. Their share in the collection is about 21%.

`Cc1ccccc1-n1nc2c(c1NC(=O)c1c(-c3ccccc3Cl)noc1C)CS(=O)(=O)C2` gave CYP2C9 inhib 5, MRP reversal 5, CYP2C9 act 0.9, CYP2C19 act 1, MRP-1 activ -2 and CYP2C19 inhib -2.
Screening Cc1cc2n(n1)C(c1cn(-c3ccccc3)nc1C)Nc1ccccc1-2 (configuration not stated) returned CYP2C9 inhib 42, MRP reversal 22, CYP2C9 act 0.6, CYP2C19 act 0.8, MRP-1 activ 0 and CYP2C19 inhib 20.
For O=c1[nH]cnc2scc(C3COc4ccccc4O3)c12 (configuration not stated) the results were CYP2C9 inhib 80*, MRP reversal 8, CYP2C9 act 0.2, CYP2C19 act 0.1, MRP-1 activ -1 and CYP2C19 inhib 88*.
Screening CC(=O)Nc1ccc(S(=O)(=O)N2CCC(NC(=O)c3ccco3)CC2)cc1 returned CYP2C9 inhib 26, MRP reversal -1, CYP2C9 act 0.7, CYP2C19 act 0.9, MRP-1 activ -1 and CYP2C19 inhib 9.
For CCOC(=O)C1CCCN(C(=O)Nc2cccc(Cl)c2)C1 (configuration not stated) the results were CYP2C9 inhib 40, MRP reversal 1, CYP2C9 act 0.6, CYP2C19 act 0.4, MRP-1 activ -1 and CYP2C19 inhib 60*.
Screening COc1cc(NC(=S)NC2CC2)c(OC)cc1Cl returned MRP-1 activ -2.
`O=C(CSc1nc2ccccc2c(=O)n1Cc1ccccc1)NCc1ccco1` gave CYP2C9 inhib 0, MRP reversal -4, CYP2C9 act 1, CYP2C19 act 0.9, MRP-1 activ -3 and CYP2C19 inhib 9.
For COCCNC(=O)c1c(N)n(/N=C/c2cccs2)c2nc3ccccc3nc12 the results were CYP2C9 inhib 61*, MRP reversal -12, CYP2C9 act 0.4, CYP2C19 act 0.9, MRP-1 activ 0 and CYP2C19 inhib 9.
COC(=O)c1nnn(-c2nonc2N)c1CSc1nc2ccccc2s1 was read as CYP2C9 inhib 49, MRP reversal -20, CYP2C9 act 0.5, CYP2C19 act 0.5, MRP-1 activ -3 and CYP2C19 inhib 52*.
Screening CCCC(C(=O)NCc1ccco1)N(C(=O)CNS(=O)(=O)c1ccc(Cl)cc1)C1CCCC1 (configuration not stated) returned CYP2C9 inhib 80*, MRP reversal 9, CYP2C9 act 0.2, CYP2C19 act 0.1, MRP-1 activ -1 and CYP2C19 inhib 92*.
CN(C)C(CNS(=O)(=O)c1ccc(Cl)cc1)c1cccnc1 (configuration not stated) was read as CYP2C9 inhib 16, MRP reversal -4, CYP2C9 act 0.8, CYP2C19 act 0.5, MRP-1 activ 0 and CYP2C19 inhib 52*.
Screening CC(=O)Nc1cccc(NS(=O)(=O)Cc2ccc(Cl)cc2)c1 returned CYP2C9 inhib -26, MRP reversal 10, CYP2C9 act 1.3, CYP2C19 act 0, MRP-1 activ 0 and CYP2C19 inhib 96*.
`COc1ccccc1NC(=O)CN(Cc1ccccc1)S(C)(=O)=O` gave MRP reversal 2 and MRP-1 activ -2.
Screening COc1ccc(CCNC(=O)Cn2cc(C(F)(F)F)cc(Cl)c2=O)cc1OC returned MRP-1 activ -2.
`Cc1cc(C)c(S(=O)(=O)N(C)CC(=O)NC2CCCC2)c(C)c1` gave CYP2C9 inhib -124, MRP reversal 12, CYP2C9 act 2.2*, CYP2C19 act 0.2, MRP-1 activ -1 and CYP2C19 inhib 80*.
For Cc1ccc(C(=O)C2CCN(CC(=O)Nc3ccc(N(C)C)cc3)CC2)cc1 the results were CYP2C9 inhib 39, MRP reversal 12, CYP2C9 act 0.6, CYP2C19 act 0.8, MRP-1 activ -2 and CYP2C19 inhib 15.
For Nc1nc2c(s1)CCc1c-2cnn1-c1ccccc1 the results were CYP2C9 inhib 29, CYP2C9 act 0.7, CYP2C19 act 0.5, MRP-1 activ -3 and CYP2C19 inhib 53*.
For Cc1ccc(C(=O)N/C(=C\c2ccc(C(C)C)cc2)C(=O)NCCCN2CCOCC2)cc1 the results were MRP-1 activ -5.
Screening CCc1cccc(NC(=O)CN(C)S(=O)(=O)c2cnc[nH]2)c1 returned CYP2C9 inhib 95*, MRP reversal 11, CYP2C9 act 0.1, CYP2C19 act 0, MRP-1 activ -2 and CYP2C19 inhib 95*.
`CC(C)c1cc(Br)ccc1OCCCN1C(=O)NC(C)(C)C1=O` gave CYP2C9 inhib 78*, MRP reversal 13, CYP2C9 act 0.2, CYP2C19 act 0.1, MRP-1 activ -5 and CYP2C19 inhib 92*.
For CCOC(=O)c1c(-c2ccc(C)cc2)csc1NC(=O)CCN1CCOCC1 the results were MRP-1 activ -5.
For O=[N+]([O-])c1ccc(S(=O)(=O)CC2CSc3nc4ccccc4n32)cc1 (configuration not stated) the results were MRP-1 activ -2.
`CCOC(=O)c1c(C)n(OC)c2ccc3c(no[n+]3[O-])c12` gave CYP2C9 inhib 43, MRP reversal 12, CYP2C9 act 0.6, CYP2C19 act 0.5, MRP-1 activ -2 and CYP2C19 inhib 46.
`CCOC(=O)/C(=C/c1ccc(OC(=O)c2ccccc2)cc1)C(C)=O` gave MRP-1 activ 4.
`COC(=O)C1=C(C(=O)OC)SC2(S1)C(C(=O)OC)=C(C(=O)OC)SC1=C2c2cccc(C)c2NC1(C)C` gave CYP2C9 inhib 88*, MRP reversal -10, CYP2C9 act 0.1, CYP2C19 act 0.1, MRP-1 activ -2 and CYP2C19 inhib 85*.
`Cc1ccc(-c2nc3ccccc3[nH]2)cc1NC(=S)NC(=O)c1ccccc1Br` gave CYP2C9 inhib 63*, CYP2C9 act 0.4, CYP2C19 act 0.6, MRP-1 activ -2 and CYP2C19 inhib 38.
COc1cc(-c2cc(OC)c3c(C)oc(C)c3c(=O)c2)ccc1O was read as CYP2C9 inhib 94*, MRP reversal -30, CYP2C9 act 0.1, CYP2C19 act 0.6, MRP-1 activ -5 and CYP2C19 inhib 42.
`O=C(Cc1c[nH]c2ccccc12)NCc1ccc(Cl)cc1Cl` gave MRP-1 activ -3.
For COc1ccc(S(=O)(=O)NCc2ccc3c(c2)OCO3)cc1C the results were CYP2C9 inhib 24, MRP reversal 18, CYP2C9 act 0.8, CYP2C19 act 0, MRP-1 activ -2 and CYP2C19 inhib 100*.
`COC(=O)c1sccc1NC(=O)COc1ccc(Cl)cc1Cl` gave MRP-1 activ -1.
